Reference: PubChem BioAssay (Tox21)
Results filed as inconclusive are left out. The source made the active and inactive calls. Unless noted, the call rests on the fitted dose curve; in most records, active means well fitted curve in the direction sought with a large enough effect in the repeat runs; inconclusive means weak or mixed curves; inactive means no such curve, though single readings can be large; an effect the other way counts as inactive or inconclusive.

Tests used:
[1] = qHTS assay for small molecules that induce genotoxicity in human embryonic kidney cells expressing luciferase-tagged ATAD5 (AID 651632); further: nearly all actives have a fitted effect of over 15% in size
How it was run: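 DMSO vehicle served as the control. HEK293T reporter cells, 16 hr at 37C, then 30 min Amplite at room temperature; ATAD5 induction is measured as luciferase activity.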

[2] = qHTS assay for small molecules that induce genotoxicity in human embryonic kidney cells expressing luciferase-tagged ATAD5 - cell viability (AID 651634; calls by dose curve; further: nearly all actives have a fitted effect of over 25% in size)
How it was run: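 Here HEK293T cells with the ATAD5 luciferase reporter are incubated with test compounds for 15.5 hr, and cytotoxicity is then gauged by measuring protease activity in live cells using fluorescence.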

[3] = qHTS assay for small molecule disruptors of the mitochondrial membrane potential - cell viability (AID 720634; calls by dose curve;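 further: human HepG2 liver cancer cells; series mostly up to about 83 µM; nearly all actives have a fitted effect of over 20% in size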)
How it was run: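 Viability of HepG2 cells is scored from ATP content by luminescence; cells are exposed to compound for 1 hr at 37 C and 5% CO2, then dosed with m-MPI dye before the CellTiter-Glo reagent.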

[4] = qHTS assay to test for compound auto fluorescence at 590 nm (red) in HepG2 cells (AID 720674)
How it was run: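 Red autofluorescence (Ex/Em 540/590 nm, Rose Bengal sodium equivalents) was measured in HepG2 cells, 2,000 per well in MEM plus 10% FBS, plated overnight at 37 C. Readings were taken 1 hr after adding 23 nL compound or DMSO, at 37 C and 5% CO2.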

[5] = qHTS assay to test for compound auto fluorescence at 535 nm (green) in HepG2 cells (AID 720675)
[6] = qHTS assay to test for compound auto fluorescence at 460 nm (blue) in HEK293 cell free culture (AID 720681)
How it was run: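 Blue fluorescence (Ex 405/Em 460 nm, triamterene-equivalent) was read immediately after pin transfer of compound or DMSO into medium (DMEM, 10% FBS) without cells.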

[7] = qHTS assay to test for compound auto fluorescence at 535 nm (green) in HEK293 cell free culture (AID 720682)
How it was run: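 Measurement is a direct plate read of green fluorescence (485 nm in, 535 nm out) after compound addition to serum-supplemented DMEM lacking cells, with fluorescein used to express intensities.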

[8] = qHTS assay to test for compound auto fluorescence at 590 nm (red) in HEK293 cell free culture (AID 720683)
How it was run: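 Red-channel autofluorescence of compounds in culture medium (DMEM, 10% FBS), no cells, measured at 540/590 nm. Rose Bengal sodium is the reference fluorophore for equivalence.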

[9] = qHTS assay to test for compound auto fluorescence at 460 nm (blue) in HepG2 cell free culture (AID 720685)
How it was run: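 Cell-free plates of MEM plus 10% FBS received 23 nL compound or DMSO vehicle; blue-channel (405/460 nm) intensity scored against triamterene as reference fluorophore.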

[10] = qHTS assay to test for compound auto fluorescence at 535 nm (green) in HepG2 cell free culture (AID 720686)
[11] = qHTS assay to test for compound auto fluorescence at 460 nm (blue) in HepG2 cells (AID 720687)
How it was run: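 Blue-channel autofluorescence (Ex/Em 405/460 nm, triamterene-equivalent) was measured after 1 hr compound exposure at 37 C, 5% CO2. Cells were HepG2, plated overnight at 37 C in MEM plus 10% FBS.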

[12] = qHTS assay to identify small molecule antagonists of the glucocorticoid receptor (GR) signaling pathway - cell viability counter screen (AID 720693); further: nearly all actives have a fitted effect of over 55% in size
[13] = qHTS assay to identify small molecule antagonists of the thyroid receptor (TR) signaling pathway (AID 743065); further: series mostly up to about 70 µM; nearly all actives have a fitted effect of over 55% in size
How it was run: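 Antagonism measured as loss of luciferase signal in GH3 cells stably carrying a TRE-luciferase reporter, co-treated with compound and T3 (1 nM final) for 23.5 h at 37 C. Viability was read in the same well by CellTiter-Fluor.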

[14] = tested on: thyroid hormone receptor (rat, GH3 cells); assay: qHTS assay to identify small molecule agonists of the thyroid receptor (TR) signaling pathway (AID 743066; calls by dose curve)
[15] = qHTS assay to identify small molecule antagonists of the estrogen receptor alpha (ER-alpha) signaling pathway - cell viability counter screen (AID 743074; calls by dose curve;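 further: HEK293 cells carrying ER-alpha-UAS-bla reporter stimulated with 17beta-estradiol; nearly all actives have a fitted effect of over 45% in size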)
[16] = qHTS assay to identify small molecule antagonists of the estrogen receptor alpha (ER-alpha) signaling pathway using the BG1 cell line - cell viability counter screen (AID 743081);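 further: compound given together with 17beta-estradiol as the ER stimulus; series mostly up to about 70 µM; nearly all actives have a fitted effect of over 45% in size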
Aromatase (Homo sapiens) = Aromatase (Homo sapiens) (UniProt P11511); assay: qHTS assay to identify aromatase inhibitors (AID 743083); further: series mostly up to about 70 µM; nearly all actives have a fitted effect of over 55% in size
[17] = qHTS assay to identify aromatase inhibitors - cell viability counter screen (AID 743084);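 further: cells stimulated with testosterone during compound exposure; nearly all actives have a fitted effect of over 55% in size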
[18] = target: Aryl hydrocarbon receptor (Homo sapiens) (UniProt P35869); assay: qHTS assay to identify small molecule that activate the aryl hydrocarbon receptor (AhR) signaling pathway (AID 743085);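 further: HG2L7.5c1 human HepG2 liver cells with stably integrated DRE-driven firefly reporter; series mostly up to about 70 µM; nearly all actives have a fitted effect of over 15% in size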
How it was run: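 24 h compound exposure, 37C, HepG2-derived HG2L7.5c1 cells with DRE-responsive luciferase. Readouts: fluorescence viability, then luminescence at room temperature after 30 min.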

[19] = qHTS assay to identify small molecule phospholipidosis (PLD) inducers (AID 1259344; active means well fitted curve in the direction sought with a large enough effect; an effect the other way counts as inactive or inconclusive)
How it was run: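 Accumulated phospholipid, stained red by LipidTOX during 24 h compound treatment of HepG2 cells at 37 C, is quantified from images as pit number and intensity, normalised per cell using Hoechst-stained nuclei.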

Measured: Potency

Chain of Aromatase (Homo sapiens) (P11511 whole entry, looked up): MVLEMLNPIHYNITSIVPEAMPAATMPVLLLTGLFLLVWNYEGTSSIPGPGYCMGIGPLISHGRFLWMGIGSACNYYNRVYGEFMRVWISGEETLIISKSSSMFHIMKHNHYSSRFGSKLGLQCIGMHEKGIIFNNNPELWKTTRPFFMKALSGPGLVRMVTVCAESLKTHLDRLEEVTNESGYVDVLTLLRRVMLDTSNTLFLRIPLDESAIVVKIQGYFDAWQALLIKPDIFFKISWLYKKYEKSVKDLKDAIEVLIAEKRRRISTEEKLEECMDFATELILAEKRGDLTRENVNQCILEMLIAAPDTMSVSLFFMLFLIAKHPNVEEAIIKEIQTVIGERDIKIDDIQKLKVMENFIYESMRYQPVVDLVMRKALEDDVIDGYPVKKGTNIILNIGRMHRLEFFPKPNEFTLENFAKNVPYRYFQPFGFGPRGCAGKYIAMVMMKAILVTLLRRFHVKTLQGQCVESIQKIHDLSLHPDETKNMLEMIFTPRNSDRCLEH
Chain of Aryl hydrocarbon receptor (Homo sapiens) (P35869 whole entry, looked up): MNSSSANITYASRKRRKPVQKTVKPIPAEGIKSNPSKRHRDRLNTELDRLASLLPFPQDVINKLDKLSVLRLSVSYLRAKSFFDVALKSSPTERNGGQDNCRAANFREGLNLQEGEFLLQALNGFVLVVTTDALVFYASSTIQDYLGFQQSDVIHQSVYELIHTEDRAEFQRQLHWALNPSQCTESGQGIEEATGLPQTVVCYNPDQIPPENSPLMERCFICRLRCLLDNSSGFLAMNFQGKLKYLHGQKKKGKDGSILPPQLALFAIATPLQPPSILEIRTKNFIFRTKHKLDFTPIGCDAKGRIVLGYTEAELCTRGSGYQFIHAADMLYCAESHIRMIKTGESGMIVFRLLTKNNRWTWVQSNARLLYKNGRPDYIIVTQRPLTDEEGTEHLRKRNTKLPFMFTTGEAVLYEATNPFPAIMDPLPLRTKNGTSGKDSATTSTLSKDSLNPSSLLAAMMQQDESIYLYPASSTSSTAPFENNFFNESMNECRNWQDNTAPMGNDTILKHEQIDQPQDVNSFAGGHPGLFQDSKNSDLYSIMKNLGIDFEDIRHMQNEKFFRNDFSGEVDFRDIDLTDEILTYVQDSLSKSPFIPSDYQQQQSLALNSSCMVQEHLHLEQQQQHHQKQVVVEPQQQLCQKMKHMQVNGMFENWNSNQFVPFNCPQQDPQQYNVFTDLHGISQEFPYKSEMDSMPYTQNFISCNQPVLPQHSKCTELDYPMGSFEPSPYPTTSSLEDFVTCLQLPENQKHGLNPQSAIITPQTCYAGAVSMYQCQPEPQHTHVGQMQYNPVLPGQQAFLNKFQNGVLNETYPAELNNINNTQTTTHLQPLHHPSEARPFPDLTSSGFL

CCON=O
inactive: all assays above

S=C(S)N1CCNCC1
inactive: all assays above

CCCCCCC(=O)O[C@H]1CC[C@H]2[C@@H]3CC[C@H]4CC(=O)C=C(C)[C@]4(C)[C@H]3CC[C@]12C
not listed: [15]
inactive: all other assays above

CN1CCCC(=C(c2cccs2)c2cccs2)C1
inactive: all assays above

C[N+]1(C)[C@@H]2CC[C@H]1CC(OC(=O)c1c[nH]c3ccccc13)C2 (some centres undefined)
inactive: all assays above

O=C(CS(=O)C(c1ccccc1)c1ccccc1)NO (centres undefined)
inactive: all assays above
